{
  "source": "PubChem BioAssay (NCATS)",
  "note": "Records with an inconclusive call do not appear. A call without a number means that no potency is given here. Activity calls are given as the source filed them. Calls follow the shape of the dose curve; as a rule, active = well fitted inhibition curve with a large enough effect; inconclusive = small, poorly fitted or top-dose-only effect; inactive = no such curve, though single readings can be large or run the other way.",
  "data": [
    {"assay": "qHTS assay for measurement of the activity of small molecule inhibitors on Zika virus induced Caspase-3 activity in human iPSC derived neural progenitor cells (hNPCs) (AID 1224857); also: nearly all actives have a fitted effect of over 65% in size", "settings": "hNPCs ZIKV-induced caspase-3/7, Caspase-Glo luminescence, 6 h; series mostly up to 45.7 µM", "text": "National Center for Advancing Translational Sciences [NCATS]\nJohns Hopkins University School of Medicine\nIncrease in the Caspase-3 activity indicates an activation of apoptosis cell death pathway caused by Zika virus infection in certain types of neuronal cells including human neural progenitor cells (hNPCs), astrocytes, and astrocytoma cell line (SNB-19). This cell-based caspase-3 activity assay measures the increased caspase-3 activity in the human iPSC derived neural progenitor cells (hNPCs) after a 6-hour Zika virus infection with a luminescence readout. A decrease in the luminescence signal in this assay by small molecule treatment indicates an inhibitory effect of that small molecule on the Zika virus induced caspase-3 activity that may correlate with its effect on reduction of Zika virus caused cell death.\nThe medium for hNPCs consists of DMEM/F12, N2 supplement (ThermoFisher, Cat.# 17502048), NEAA (ThermoFisher, Cat. # 11140050), 2 ug/ml heparin, 2 uM cyclopamine, and B27 (ThermoFisher, Cat. # 17504044). A Caspase-Glo 3/7 assay kit (catalog number G8092; Promega, Madison, WI) was used to detect caspase-3 activity induced by Zika virus infection in human cells. The reagent mixture was reconstituted as described in the protocol from the manufacturer. Polystyrene tissue culture treated and PDL coated white plates were obtained from Greiner Bio-One (Monroe, NC). Cells were seeded in 384- or 1536-well assay plates and cultured at 37 C with 5% CO2 for 16 to 20 hours. The typical cell seeding density in the 1536-well plate assay is 350 cells/well in 3 ul medium for hNPCs in tissue culture treated plates. Compounds were added to cells and incubated for one hour before addition of ZIKV solution to cells (2 FFU/cell). After incubation at 37 C with 5% CO2 for 6 hours, the reagent mixture of Caspase-Glo 3/7 assay kit was added to each well, followed by incubation at room temperature for 30 minutes. The luminescence intensity of the assay plates was measured using a ViewLux plate reader (PerkinElmer). Data were normalized by using the cell-containing wells without ZIKV as a negative control (0% induction of caspase 3/7 activity) and wells containing ZIKV infected cells (Caspase-3 activity induced) as a positive control (100% induction of caspase 3 activity). The percentage inhibitions of the increased Caspase-3 activity by small molecule inhibitors were then calculated.", "values": [
      {"smiles": "CCC(COC(=O)c1cc(OC)c(OC)c(OC)c1)(c1ccccc1)N(C)C", "note": "(stereo not given)", "Potency": "inactive"},
      {"smiles": "COc1ccc2c(c1OC)CN1CCc3cc4c(cc3C1C2)OCO4", "note": "(stereo not given)", "Potency": "inactive"},
      {"smiles": "COc1ccc(Cc2nccc3cc(OC)c(OC)cc23)cc1OC", "Potency": "inactive"},
      {"smiles": "Cc1sc2c(c1C)C(c1ccc(Cl)cc1)=N[C@@H](CC(=O)OC(C)(C)C)c1nnc(C)n1-2", "Potency": "inactive"},
      {"smiles": "CN1CCN(C(=O)O[C@H]2c3nccnc3C(=O)N2c2ccc(Cl)cn2)CC1", "Potency": "inactive"},
      {"smiles": "CC1OC(C)OC(C)O1", "note": "(stereo not given)", "Potency": "inactive"},
      {"smiles": "CC(=O)[C@H]1CC[C@H]2[C@@H]3CC[C@H]4C[C@](C)(O)CC[C@]4(C)[C@H]3CC[C@]12C", "Potency": "inactive"},
      {"smiles": "CC(O)(CS(=O)(=O)c1ccc(F)cc1)C(=O)Nc1ccc(C#N)c(C(F)(F)F)c1", "note": "(stereo not given)", "Potency": "inactive"},
      {"smiles": "c1ccc2c(c1)OCC(C1=NCCN1)O2", "note": "(stereo not given)", "Potency": "inactive"},
      {"smiles": "CCCC1CCCCN1", "note": "(stereo not given)", "Potency": "inactive"},
      {"smiles": "N[C@@H](Cc1ccc(N(CCCl)CCCl)cc1)C(=O)O", "Potency": "inactive"},
      {"smiles": "FC(F)(F)c1cccc(C2=CCN(CCc3ccc4ccccc4c3)CC2)c1", "Potency": "inactive"},
      {"smiles": "CC(=O)[C@H]1CC[C@H]2[C@@H]3CC[C@H]4C[C@H](O)CC[C@]4(C)[C@H]3C(=O)C[C@]12C", "Potency": "inactive"},
      {"smiles": "Oc1cccc2cccnc12", "Potency": "inactive"},
      {"smiles": "Cc1cccc(C)c1NC(=O)CN1CCCC1=O", "Potency": "inactive"},
      {"smiles": "CCC1(C2=NCCN2)Cc2ccccc2O1", "note": "(stereo not given)", "Potency": "inactive"},
      {"smiles": "CC[C@@H](CO)NC(=O)[C@@H]1C=C2c3cccc4[nH]cc(c34)C[C@H]2N(C)C1", "Potency": "inactive"},
      {"smiles": "N[C@@H](Cc1ccc(Oc2cc(I)c(O)c(I)c2)c(I)c1)C(=O)O", "Potency": "inactive"},
      {"smiles": "CCCC(C)(COC(N)=O)COC(=O)NC(C)C", "note": "(stereo not given)", "Potency": "inactive"},
      {"smiles": "C[C@@H]1[C@@H](C(=O)C[C@H]2O[C@@H]3O[C@]4(C)CC[C@@H]5[C@H](C)CC[C@@H]([C@H]2C)[C@@]35OO4)O[C@@H]2O[C@]3(C)CC[C@H]4[C@H](C)CC[C@@H]1[C@@]24OO3", "Potency": "inactive"},
      {"smiles": "Cc1ccc(S(=O)(=O)N[C@@H](CCCCN)C(=O)CCl)cc1", "Potency": "inactive"},
      {"smiles": "CC(C)NCC(O)c1ccccc1Cl", "note": "(stereo not given)", "Potency": "inactive"},
      {"smiles": "CN1C[C@H](CNC(=O)OCc2ccccc2)C[C@@H]2c3cccc4c3c(cn4C)C[C@H]21", "Potency": "inactive"},
      {"smiles": "O=C1NCN(c2ccccc2)C12CCN(CC1COc3ccccc3O1)CC2", "note": "(stereo not given)", "Potency": "inactive"},
      {"smiles": "Clc1cccc(N2CCNCC2)c1", "Potency": "inactive"},
      {"smiles": "CCN(CC)CCN1C(=O)CN=C(c2ccccc2F)c2cc(Cl)ccc21", "Potency": "inactive"},
      {"smiles": "O=c1[nH]c2ccccc2n1C1CCN(CCCC(c2ccc(F)cc2)c2ccc(F)cc2)CC1", "Potency": "inactive"},
      {"smiles": "Clc1ccc(CCC(Cn2ccnc2)Sc2c(Cl)cccc2Cl)cc1", "note": "(stereo not given)", "Potency": "inactive"},
      {"smiles": "O=c1[nH]c2ccccc2n1CCCN1CCC(n2c(=O)[nH]c3cc(Cl)ccc32)CC1", "Potency": "inactive"},
      {"smiles": "O=C(NC(O)C(Cl)(Cl)Cl)NC(O)C(Cl)(Cl)Cl", "note": "(stereo not given)", "Potency": "inactive"},
      {"smiles": "C=CCN1CC[C@]23c4c5ccc(O)c4O[C@H]2C(=O)CC[C@@]3(O)[C@H]1C5", "Potency": "inactive"},
      {"smiles": "CC(CCc1ccccc1)NC(C)C(O)c1ccc(O)cc1", "note": "(stereo not given)", "Potency": "inactive"},
      {"smiles": "C[C@@H]1O[C@@H](O[C@H]2C[C@@H](O)[C@]3(CO)[C@H]4[C@H](O)C[C@]5(C)[C@@H](C6=CC(=O)OC6)CC[C@]5(O)[C@@H]4CC[C@]3(O)C2)[C@H](O)[C@H](O)[C@H]1O", "Potency": "inactive"},
      {"smiles": "CCOP(=S)(OCC)Oc1cc(C)nc(C(C)C)n1", "Potency": "inactive"},
      {"smiles": "NCC1(CC(=O)O)CCCCC1", "Potency": "inactive"},
      {"smiles": "Clc1ccc(COC(Cn2ccnc2)c2ccc(Cl)cc2Cl)cc1", "note": "(stereo not given)", "Potency": "inactive"},
      {"smiles": "O=C(O)C(=O)c1cn(Cc2ccccc2)c2ccc(-c3ccc(OC(F)(F)F)cc3)cc12", "Potency": "inactive"},
      {"smiles": "CNC(=O)N1N=C(c2ccc(N)cc2)c2cc3c(cc2CC1C)OCO3", "note": "(stereo not given)", "Potency": "inactive"},
      {"smiles": "Nc1ccncc1", "Potency": "inactive"},
      {"smiles": "CCCN1CCC[C@@H]2Cc3nc(N)ncc3C[C@H]21", "Potency": "inactive"}
    ]}
  ]
}
